Assay results reported in PubChem BioAssay (EPA / NIEHS).
Records with an inconclusive call do not appear. Calls of active or inactive are those of the source. How the source made its calls, unless noted: active means hit-call score of the fitted dose curve at least 0.9, where 1 is the maximum; inconclusive means response in the unintended direction; inactive means score below 0.9.

Legend:
[1] = Tanguay_ZF_120hpf_CIRC_legacy: (Legacy) Oregon State University Tanguay Lab 120 Hour Post-fertilization zebrafish Assay for Circulatory Malformation (AID 2283651)
Method in brief: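 Tropical 5D wild-type embryos, dechorionated with pronase at 4 hpf, were placed singly in wells at 6 hpf and exposed statically at 28C to 120 hpf (0.64% DMSO final). Circulatory malformation was scored present/absent by brightfield microscopy.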

[2] = Tanguay_ZF_120hpf_SWIM_legacy: (Legacy) Oregon State University Tanguay Lab 120 Hour Post-fertilization zebrafish Assay for Swim Bladder Malformation (AID 2283654);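 further: swim bladder malformation in each larva scored yes or no under brightfield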
Method in brief: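 Dechorionated Tropical 5D wild-type embryos, placed singly from 6 hpf, were statically exposed at 28C to 120 hpf with 0.64% DMSO final; swim bladder malformation was scored present/absent by brightfield microscopy, gain of signal relative to DMSO controls.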

[3] = read-out: ABC Transporter (ABCB1), ABCB1 (gene 5243); test: CLD_ABCB1_6hr: CellzDirect (CLD) Gene Expression Assay for ABC Transporter (ABCB1) at 6 hours (AID 2283659);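 further: hits raise ABCB1 transcript above the DMSO vehicle baseline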
Method in brief: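 Primary human hepatocytes (two donor preparations) dosed daily for two days with chemicals at multiple concentrations, 0.2% DMSO vehicle; harvested 6 h post-dose. ABCB1 mRNA induction quantified by qNPA chemiluminescence; gain-of-signal fitted versus DMSO.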

[4] = read-out: xenobiotic metabolism (CYP1A1), CYP1A1 (gene 1543); test: CLD_CYP1A1_6hr: CellzDirect (CLD) Gene Expression Assay for xenobiotic metabolism (CYP1A1) at 6 hours (AID 2283661);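 on AC50: potency for transcript induction above DMSO vehicle baseline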
Method in brief: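 Primary human hepatocytes from two donors, compound versus 0.2% DMSO vehicle. CYP1A1 mRNA measured 6 h after dosing by quantitative nuclease protection assay with chemiluminescent read-out; induction fitted relative to DMSO, cytotoxicity flagged by microscopy.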

[5] = Tanguay_ZF_120hpf_TR_legacy: (Legacy) Oregon State University Tanguay Lab 120 Hour Post-fertilization zebrafish Assay for Touch Response (AID 2283667)
Method in brief: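 Tropical 5D wild-type zebrafish embryos were exposed statically in sealed, foil-covered plates at 28C until 120 hpf, with 0.64% (vol/vol) final DMSO. Touch response was scored as present or absent; embryos that died were not scored.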

[6] = read-out: organic anion transporter (SLCO1B1), SLCO1B1 (gene 10599); test: CLD_SLCO1B1_6hr: CellzDirect (CLD) Gene Expression Assay for organic anion transporter (SLCO1B1) at 6 hours (AID 2283668);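 further: active means mRNA induction above DMSO baseline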
Method in brief: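 Primary human hepatocytes dosed daily with test chemicals (multiple concentrations) in 0.2% DMSO vehicle; harvested at 6 h. SLCO1B1 mRNA quantified by qNPA chemiluminescence, fitted as gain-of-signal versus DMSO; cytotoxicity from phase-contrast morphology flagged alongside.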

[7] = read-out: sulfotransferase (SULT2A), SULT2A1 (gene 6822); test: CLD_SULT2A_6hr: CellzDirect (CLD) Gene Expression Assay for sulfotransferase (SULT2A) at 6 hours (AID 2283669);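 further: hits raise transcript level above the DMSO vehicle baseline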
Method in brief: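 Primary human hepatocytes from two donor preparations were dosed daily with chemicals or 0.2% DMSO and harvested at 6 h. Transcript induction read by qNPA chemiluminescence, fitted for gain of signal relative to DMSO; morphology-based cytotoxicity annotated.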

[8] = read-out: glucuronosyltransferase (UGT1A1), UGT1A1 (gene 54658); test: CLD_UGT1A1_6hr: CellzDirect (CLD) Gene Expression Assay for glucuronosyltransferase (UGT1A1) at 6 hours (AID 2283672)
Method in brief: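 Primary human hepatocytes from two donor preparations, dosed with fresh solutions in 0.2% DMSO, harvested at 6 h. UGT1A1 mRNA measured by qNPA chemiluminescence; induction fitted upward versus DMSO.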

[9] = read-out: ABC Transporter (ABCB11), ABCB11 (gene 8647); test: CLD_ABCB11_6hr: CellzDirect (CLD) Gene Expression Assay for ABC Transporter (ABCB11) at 6 hours (AID 2283675);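 further: hits raise ABCB11 mRNA level so AC50 marks induction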
Method in brief: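 Human primary hepatocytes (two donor preparations) given fresh chemical daily at multiple concentrations, vehicle 0.2% DMSO. ABCB11 mRNA induction measured 6 h after dosing by qNPA chemiluminescence versus DMSO; cytotoxicity annotated from morphology.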

[10] = Tanguay_ZF_120hpf_TRUN_legacy: (Legacy) Oregon State University Tanguay Lab 120 Hour Post-fertilization zebrafish Assay for Truncated Body (AID 2283655)
Method in brief: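 Binary presence/absence of truncated body is recorded at 120 hpf by brightfield, with non-mortality endpoints skipped after death. Exposure is static from 6 hpf in sealed dark plates at 28C, using dechorionated wild-type zebrafish, 0.64% DMSO.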

[11] = tested on: Thyroperoxidase (TPO), gene 54314; test: CCTE_Simmons_AUR_rTPO: CCTE's Amplex UltraRed Assay for Thyroperoxidase (TPO) Inhibition, Simmons Lab (AID 2283662);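 on AC50: potency for loss of signal meaning inhibition of peroxidase activity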
Method in brief: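 Cell-free peroxidase activity assay using rat thyroid gland microsomes with excess H2O2 (300 uM) and 25 uM Amplex UltraRed. Compounds tested from 5 nM to 87.5 uM; fluorescence measured after 30 min at 37C, analysed relative to DMSO baseline.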

[12] = CCTE_Simmons_CellTiterGLO_HEK293T: Viability Assessment in CCTE's Assays for Thyroperoxidase (TPO) Inhibition, Simmons Lab (AID 2283665);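 on AC50: cells exposed to compound for 24 h before readout; actives reduce ATP signal below DMSO vehicle meaning cytotoxicity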
Method in brief: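 HEK293T cells in DMEM with 1% FBS were dosed with 8 concentrations (5 nM–87.5 uM final, 0.5% DMSO) for 24 hr at 37C; ATP content was read by CellTiter-Glo luminescence, loss-of-signal versus DMSO, three biological replicates.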

[13] = read-out: ABC Transporter (ABCB11), ABCB11 (gene 8647); test: CLD_ABCB11_24hr: CellzDirect (CLD) Gene Expression Assay for ABC Transporter (ABCB11) at 24 hours (AID 2283674; active means hit-call score of the fitted dose curve at least 0.9, where 1 is the maximum; inactive means score below 0.9)
Method in brief: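 Primary human hepatocytes were dosed daily for two days, with 0.2% DMSO vehicle. ABCB11 mRNA induction was measured at 24 hours by quantitative nuclease protection assay with chemiluminescence. Gain of signal was fitted relative to DMSO.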

[14] = read-out: xenobiotic metabolism (CYP1A2), CYP1A2 (gene 1544); test: CLD_CYP1A2_6hr: CellzDirect (CLD) Gene Expression Assay for xenobiotic metabolism (CYP1A2) at 6 hours (AID 2283663)
Method in brief: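 Primary human hepatocytes from two donor preparations, dosed daily with multiple concentrations in 0.2% DMSO and harvested at 6 h. CYP1A2 mRNA induction measured by chemiluminescent qNPA, gain of signal fitted against DMSO; cytotoxicity flagged morphologically.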

Measured: AC50

CCCN(CCC)c1c([N+](=O)[O-])cc(C(F)(F)F)c(N)c1[N+](=O)[O-]
inactive: [1] | [2] | [3] | [5] | [6] | [7] | [8] | [9]
active: [4] 3 µM

COC(=O)c1cccc(C)c1S(=O)(=O)NC(=O)Nc1nc(OCC(F)(F)F)nc(N(C)C)n1
active: [4] 5.2 µM
inactive: [6] | [7] | [8] | [9]

COC(=O)c1ccccc1S(=O)(=O)NC(=O)Nc1nc(OC(F)F)cc(OC(F)F)n1
inactive: [4] | [6] | [8] | [9]

CC(=O)[C@H]1CC[C@H]2[C@@H]3CCC4=CC(=O)CC[C@]4(C)[C@H]3CC[C@]12C
inactive: [1] | [2] | [10] | [5]

O=C(Nc1ccc([N+](=O)[O-])cc1Cl)c1cc(Cl)ccc1O
inactive: [2] | [10] | [3] | [6] | [9]
active: [4] 0.218 µM | [11] 3.56 µM | [12] 5.34 µM

COC(=O)c1c(Cl)nn(C)c1S(=O)(=O)NC(=O)Nc1nc(OC)cc(OC)n1
active: [4] 0.696 µM
inactive: [7] | [8]

CCCN(CCC)C(=O)SCC
inactive: [2] | [10] | [3] | [4] | [5] | [6] | [7] | [8] | [13]

C#C[C@]1(O)CC[C@H]2[C@@H]3CCC4=CC(=O)CC[C@@H]4[C@H]3CC[C@@]21CC
inactive: [2]

c1ccc(Nc2ccccc2)cc1
active: [4] 3.97 µM | [12] 89.8 µM
inactive: [2] | [14] | [5] | [6] | [8] | [13] | [9]

C=CCOC(Cn1ccnc1)c1ccc(Cl)cc1Cl (stereo unspecified)
active: [4] 0.0861 µM
inactive: [10] | [3] | [5] | [6] | [7] | [8]

Cc1nn(C)c(Oc2ccccc2)c1C=NOCc1ccc(C(=O)OC(C)(C)C)cc1
active: [13] 36.8 µM
inactive: [1] | [2] | [10] | [5] | [7]

COC(=O)c1ccc(CNS(C)(=O)=O)cc1S(=O)(=O)NC(=O)Nc1nc(OC)cc(OC)n1
inactive: [3] | [4] | [6] | [7] | [8] | [13]

C#CCOC(=O)[C@@H](C)Oc1ccc(Oc2ncc(Cl)cc2F)cc1
inactive: [2] | [3] | [5] | [6] | [7] | [8] | [13] | [9]

C[C@]12C[C@H](O)[C@H]3[C@@H](CCC4=CC(=O)CC[C@@]43C)[C@@H]1CC[C@@H]2C(=O)CO
inactive: [1] | [10] | [5]

O=C(c1ccc(O)cc1O)c1ccc(O)cc1O
inactive: [1] | [10] | [12]
active: [11] 0.19 µM

CCC(O)=C1C(=O)CC(C(=O)O)CC1=O (stereo unspecified)
inactive: [3] | [4] | [6] | [8] | [13] | [9]

COc1nc(C)nc(NC(=O)NS(=O)(=O)c2ccccc2OCCCl)n1
inactive: [3] | [4] | [6] | [7] | [8] | [9]

CCCCOC(=O)C(C)Oc1ccc(Oc2ccc(C(F)(F)F)cn2)cc1 (stereo unspecified)
inactive: [1] | [2] | [4] | [5] | [6] | [7] | [8] | [9]

CCCOC(=O)c1ccc(C(=O)OCCC)nc1
active: [2] 1.97 µM
inactive: [3] | [11] | [12] | [5] | [6] | [7] | [13] | [9]

CCCCOC(=O)[C@@H](C)Oc1ccc(Oc2ccc(C(F)(F)F)cn2)cc1
inactive: [10] | [3] | [7] | [8] | [9]
active: [4] 20 µM
